An excerpt weighted towards active compounds, which were near 3.2% of everything screened.
rRNA inh HTS: reduced GFP signal of wild-type E. coli, primary screen, bacterial rRNA inhibitor project, GFP/RFP fluorescence, OD600, single point; E. coli WT GFP vs humanized-ribosome RFP mutants, 24 h; hits give low values; DMSO median 0, no signal -100; GFP signal change (wild-type ribosome), % (test concentration not listed); hit rate 1.6% among 350,000; AID 720706, 2013;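 active = significant combined selectivity score with lowered wild-type GFP, culture density cut under 30%, mutant RFP and density less affected; inactive = any of these conditions unmet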
ERAP1 HTS inh: human ERAP1 aminopeptidase inhibitors, primary screen, biochemical, single point, plate reader; Endoplasmic reticulum aminopeptidase 1 (Homo sapiens), Q9NZ08; inhibition, % at 10.7 µM; recombinant ERAP1, Leu-AMC fluorescence, 60 min; hit rate 0.15% among 340,000; AID 652197, 2013;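 active = mean replicate inhibition of at least 30%, or all replicates individually reaching that 30% level; inactive = mean below 30% and not every replicate reaching it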;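 note: 0% = neutral control wells and 100% = L-leucinethiol positive control wells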
Target sequence (Q9NZ08 whole entry, looked up): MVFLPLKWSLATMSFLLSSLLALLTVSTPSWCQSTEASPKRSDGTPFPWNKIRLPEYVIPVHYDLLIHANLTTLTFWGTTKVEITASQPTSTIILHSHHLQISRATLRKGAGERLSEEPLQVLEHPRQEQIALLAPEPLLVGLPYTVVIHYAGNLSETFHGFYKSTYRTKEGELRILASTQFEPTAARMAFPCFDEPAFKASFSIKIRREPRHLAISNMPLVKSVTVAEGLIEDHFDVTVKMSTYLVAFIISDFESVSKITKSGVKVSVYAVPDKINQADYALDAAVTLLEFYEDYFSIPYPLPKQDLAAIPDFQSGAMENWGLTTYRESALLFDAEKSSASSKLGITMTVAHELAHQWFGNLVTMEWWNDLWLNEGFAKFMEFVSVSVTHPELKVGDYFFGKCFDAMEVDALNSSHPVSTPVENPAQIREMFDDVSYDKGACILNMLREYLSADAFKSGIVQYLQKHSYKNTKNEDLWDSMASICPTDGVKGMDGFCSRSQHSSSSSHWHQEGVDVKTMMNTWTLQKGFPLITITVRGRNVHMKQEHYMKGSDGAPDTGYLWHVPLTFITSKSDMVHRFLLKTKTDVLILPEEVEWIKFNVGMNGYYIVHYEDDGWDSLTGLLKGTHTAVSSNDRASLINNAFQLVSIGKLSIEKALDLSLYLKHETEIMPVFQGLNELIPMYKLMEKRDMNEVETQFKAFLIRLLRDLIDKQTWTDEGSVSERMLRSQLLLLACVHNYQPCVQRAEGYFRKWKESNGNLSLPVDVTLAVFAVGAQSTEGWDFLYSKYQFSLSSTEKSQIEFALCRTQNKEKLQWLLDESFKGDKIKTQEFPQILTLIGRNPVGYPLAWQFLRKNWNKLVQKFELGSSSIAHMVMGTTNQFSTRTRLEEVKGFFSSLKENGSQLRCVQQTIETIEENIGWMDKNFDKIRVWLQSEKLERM
CaV13 FRET inh: Primary screen for inhibitors of IQ motif and Ca2+-dependent inactivation inhibitor domain binding in CACNA1D, Förster resonance energy transfer in living cells, …. inhibition, % at 12.3 µM. HEK cells, CFP/YFP FRET ICDI-IQ, plate reader, 10 min; percent FRET-ratio fall versus neutral wells. AID 743397. hit rate 0.098% among 340,000;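 active = mean replicate inhibition of at least 30% and at least 1% of replicates passing that level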;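 note: 0% = median of the neutral control wells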
DENV2 CPE rescue: inhibitors of DENV2 cytopathic effect, primary screen, cell-based, plate reader, single concentration; CPE inhibition, % at 9.99 µM; DENV2-infected cells, cytopathic effect rescue; hit rate 1.7% among 350,000; in the data active = CPE inhibition above about 20%, passing the limit was not always enough; tested in BHK-21 cells;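 note: 0% = median of neutral control wells and 100% = median of positive control wells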
PGC1a acetyl inh: inhibitors of PGC1a acetylation signal, primary screen, cell-based, U2OS, AlphaScreen, inhibitor mode. inhibition, % at 15.6 µM. AlphaScreen anti-acetyl-lysine; with virally co-expressed GCN5 acetyltransferase. hit rate 0.17% among 350,000;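 active = every replicate shows inhibition of at least 40%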;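 note: 0% = neutral control wells and 100% = positive control wells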
INS-1E GSIS act: GLuc luminescence reporter in INS-1E cells, primary screen for activators of glucose-dependent secretion of insulin | hit rate 0.61% among 370,000 | INS-1E GLuc reporter insulin secretion, 2-3 h | activation, % at 16.6 µM;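 active = lowest replicate activation of at least 40%, so every replicate reaches that level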;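 note: 0% = median of neutral control wells and 100% = median of IBMX positive control wells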
An asterisk follows results filed as active; ? = inconclusive; . = no result shown.

SMILES	rRNA inh HTS	ERAP1 HTS inh	CaV13 FRET inh	DENV2 CPE rescue	PGC1a acetyl inh	INS-1E GSIS act
Cc1noc(C)c1NC(=O)Nc1ccc2c(c1)C(=O)N([C@@H](C)CO)C[C@@H](C)[C@H](CN(C)C(=O)Nc1c(C)noc1C)OCCCC[C@H](C)O2	3.0	-3.8	.	9.6	-4.5	20.3
O=C(C[C@H]1CC[C@@H]2[C@H](COC[C@H](O)CN2S(=O)(=O)c2ccccc2)O1)NCc1ccc2c(c1)OCO2	3.2	0.5	.	7.9	-9.8	2.7
COc1ccc(Nc2ccc(S(=O)(=O)N3CCCCC3)cc2[N+](=O)[O-])cc1	.	.	-2.0	.	.	-27.1
C[C@@H]1CN([C@H](C)CO)C(=O)Cc2cc(NC(=O)Cc3cn(C)c4ccccc34)ccc2O[C@H]1CN(C)C(=O)Nc1ccccc1	0.6	-2.8	.	3.7	2.2	-1.3
O=C(Nc1ccc(Cl)cc1)N[C@H]1CC[C@@H](CCNC(=O)c2ccccc2F)O[C@@H]1CO	-4.5	4.0	.	-4.3	9.5	-2.7
NC(=O)CC(NC(=O)c1cccc(Br)c1)c1ccc(NCCN2CCOCC2)c([N+](=O)[O-])c1 (stereo not drawn)	9.7	-3.5	-5.3	29.2*	.	-5.9
CN(C)C(=O)C[C@@H]1CC[C@@H](NS(=O)(=O)c2ccccc2)[C@@H](CO)O1	0.3	-0.5	.	1.0	-12.9	1.9
O=C(c1ccccc1)N1CC[C@@H]2[C@H]1c1cc(C#CC3CCCCC3)ccc1N[C@@H]2CO	-4.7	2.9	.	52.2*	-4.6	-4.4
Cc1ccc(S(=O)(=O)N(C)[C@H]2C[C@H]3c4cc(-c5ccc6c(c5)OCO6)ccc4CCN3C[C@H]2[C@H](C)O)cc1	28.7	-3.7	-3.9	32.2*	.	17.7
C[C@@H]1CN([C@@H](C)CO)C(=O)c2cccc(NC(=O)Nc3ccc(C(F)(F)F)cc3)c2O[C@H]1CN(C)Cc1ccc(Cl)c(Cl)c1	-1.1	-0.5	.	-0.3	3.7	44.3*
Cc1nc2ccc(C(=O)N3c4ccccc4N=C(c4ccc(C(F)(F)F)cc4)C3C(=O)NC(C)(C)C)cc2[nH]1 (stereo not drawn)	-0.4	5.6	-9.2	36.9*	.	9.2
CCC(Sc1nc(-c2ccccc2)c(-c2ccccc2)[nH]1)C(=O)O (stereo not drawn)	-11.7	-0.8	-18.6	1.4	-4.7	66.7*
CC(C)CC#Cc1ccc2c(c1)O[C@@H](CN(C)C(=O)c1ccccc1F)[C@H](C)CN([C@@H](C)CO)S2(=O)=O	-4.4	0.5	.	39.4*	5.1	-32.2
Cc1ccc(NC(=O)c2ccc(COc3ccc4c(c3)CCC4)cc2)c(C)c1	.	.	-4.5	.	.	111.1*
C[C@H](CO)N1C[C@H](C)[C@@H](CN(C)C(=O)Nc2ccccc2)Oc2ccc(NC(=O)Nc3ccc(C(F)(F)F)cc3)cc2CC1=O	-1.4	3.0	.	14.3	-0.4	-6.9
C[C@@H]1CN([C@H](C)CO)C(=O)c2cccc(NC(=O)Nc3ccc4c(c3)OCO4)c2O[C@@H]1CN(C)Cc1ccc(C(F)(F)F)cc1	-5.6	1.5	.	36.4*	4.8	-17.2
COc1ccccc1C#Cc1cnc2c(c1)C(=O)N([C@H](C)CO)C[C@@H](C)[C@H](CN(C)C(=O)CC1CC1)O2	-1.7	-2.5	.	-11.6	5.9	-9.2
Cc1cc(C)n(CC(=O)n2c(C)c(C)c3ccccc32)n1	.	.	-7.3	.	-1.8	.
COc1ccccc1NC(=O)N[C@@H]1CC[C@H](CCNS(=O)(=O)c2ccccc2)O[C@@H]1CO	-0.6	-0.2	.	-1.3	-0.4	4.5
Cc1ccc(S(=O)(=O)N2[C@@H](c3ccc(Cl)cc3)C(C(=O)O)=CC[C@H]2c2cccs2)cc1	-29.1*	0.7	-3.1	-3.3	.	-4.2
Cc1cc2oc(C(=O)N(Cc3cccs3)C3CCS(=O)(=O)C3)cc(=O)c2cc1Cl (stereo not drawn)	-21.3*	-0.4	-5.1	-7.6	0.8	2.6
CC=Cc1ccc2n(c1=O)C[C@H]1[C@H](CO)[C@@H](C(=O)OC)N(CCc3ccccc3)[C@@H]21 (mixture of isomers)	-3.8	-3.2	.	9.4	.	9.1
C[C@@H]1CCCCO[C@H](CN(C)C(=O)NC2CCCCC2)[C@H](C)CN([C@H](C)CO)C(=O)c2cc(NC(=O)Nc3ccc(C(F)(F)F)cc3)ccc2O1	4.2	-4.1	.	30.7*	1.4	12.7
C[C@@H]1CCCCO[C@H](CN(C)Cc2ccncc2)[C@@H](C)CN([C@@H](C)CO)C(=O)c2cc(NC(=O)c3ccccc3)ccc2O1	-3.3	-2.8	.	-7.4	15.3	-16.1
CC1(C)C2CCC1(C)C(OC(=O)C[n+]1ccccc1N)C2 (stereo not drawn)	7.4	-3.0	-4.6	?	-2.6	41.5*
SMILES	rRNA inh HTS	ERAP1 HTS inh	CaV13 FRET inh	DENV2 CPE rescue	PGC1a acetyl inh	INS-1E GSIS act
CCCN1C[C@@H](C)[C@@H](OC)CN(C)C(=O)c2ccc(NC(=O)c3cnccn3)cc2OC[C@@H]1C	1.6	1.6	.	22.1*	-4.8	1.6
CCCCc1c(-c2ccccc2OC)ncn1C(C)c1ccc(Cl)cc1 (stereo not drawn)	-52.2	2.6	-4.4	-1.8	.	54.6*
Cn1c(N)c(C(c2ccccc2)c2c(N)n(C)c(=O)n(C)c2=O)c(=O)n(C)c1=O	.	.	-9.9	.	.	41.1*
C[C@@H]1CN([C@@H](C)CO)C(=O)c2cc(NS(=O)(=O)c3ccccc3)ccc2O[C@@H](C)CCCCO[C@H]1CN(C)Cc1ccncc1	-5.5	-5.5	.	-3.1	4.2	-1.7
C[C@@H]1CN([C@@H](C)CO)C(=O)c2cc(NC(=O)Nc3ccc(C(F)(F)F)cc3)ccc2O[C@@H]1CN(C)C(=O)NC1CCCCC1	-3.5	0.4	.	100.9*	1.0	-2.0
CC(C)NC(=O)N(C)C[C@@H]1Oc2ccc(NS(=O)(=O)c3ccc(F)cc3)cc2C(=O)N([C@H](C)CO)C[C@H]1C	2.8	.	.	.	7.2	-0.1
CC(C)(C)OC(=O)N1CCC[C@@H]1C(=O)NCc1ccccc1	13.6	-6.3	-11.2	0.0	.	.
C[C@@H]1CN([C@@H](C)CO)C(=O)c2cc(NC(=O)NC3CCCCC3)ccc2O[C@@H](C)CCCCO[C@@H]1CN(C)Cc1ccc2c(c1)OCO2	-5.2	3.0	.	7.4	-2.0	-12.2
O=C(Nc1ccc(C(=O)N2CCCC2)cc1)C1CCCC1	21.9	.	-7.1	?	10.9	5.4
CSc1ncccc1C(=O)NCCc1ccc(Cl)cc1	3.8	6.7	-5.4	?	0.8	-20.0
